We go through 38 compounds from PubChem BioAssay AID626 (Vanderbilt High Throughput Screening Facility, 2007).

The structures appear in SMILES notation. Among all 64,000 compounds or so, about 1,900 (3%) were called active.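 Rule for the calls: active = fluorescence rise, raw or as B-score row- and column-corrected plate score, outside the 99.7% band of its plate's samples, either direction; inactive = the rest.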 For the sample, actives were picked, then their nearest neighbours and some compounds at random.

This assay relates to Muscarinic acetylcholine receptor M1. Briefly: direct activation of M1 receptor calcium signal – CHO-M1 cells, Fluo-4 calcium, agonist mode, primary screen (AID 626). To be noted: Fluo-4 calcium fluorescence, at 10 µM, hits give high values.
As to `CS(=O)(=O)c1ccc2nc(NC(=O)C3CCCCC3)sc2c1`, the B-score was 0.229 (inactive).

`CS(=O)(=O)N(CC(=O)N1CCOCC1)c1ccc2c3c(cccc13)CC2`: the B-score is 0.155 (inactive). On to `COc1ccc(C(C(O)C(=O)c2c[nH]c3ccccc23)N2CCN(c3ccccc3)CC2)cc1` (stereo not drawn), for which the B-score is 3.3 (active). The value for `O=S(=O)(Nc1ccccn1)c1ccc(Oc2ccccc2)cc1` was -0.897 (inactive); that for `COc1ccc(NC(=O)C2CCCN(S(=O)(=O)c3cccc4cccnc34)C2)cc1` (stereo not drawn) was 0.324 (inactive). In the case of `CCOc1ccc(NC(=O)N2CCN(CC)CC2)cc1`, the B-score is -1.38 (inactive). Turning to `Cc1cc(Nc2ccccc2)n(CCC#N)n1`, the B-score is -0.373 (inactive). Turning to `O=c1c2ccccc2nc(CSc2nnnn2-c2ccccc2)n1-c1ccccc1`, the B-score was -1.38 (inactive).

Regarding `O=C(c1ccco1)N(Cc1nc2ccccc2c(=O)[nH]1)C1CCCC1`, the B-score is 1.19 (inactive).

As to `Cc1cc(=O)cc(C)[nH]1`, the B-score is -0.0108 (inactive). The value for `Cc1oc(CC(C)C)c(CN2CCCC2)c1C(=O)O` was 0.845 (inactive). In the case of `CCOC(=O)C1CCN(C(=O)C2CCN(S(=O)(=O)c3c(C)noc3C)CC2)CC1` it was -0.00598 (inactive). On to `Cc1cccc(CC(=O)Nc2c3c(nn2-c2cccc(Cl)c2)CS(=O)C3)c1` (stereo not drawn), for which the B-score is -1.33 (inactive). The value for `O=C(O)c1ccc(COCC(F)(F)F)cc1` was 3 (active); that for `COc1ccc2[nH]c(=O)c(CN(Cc3nnnn3CCc3ccccc3)CC3CCCO3)cc2c1` (stereo not drawn) was 0.197 (inactive). In the case of `COC(=O)Cn1cc(C(=O)c2cccs2)c2ccccc21` it was -0.298 (inactive). In the case of `N#Cc1c(NC(=O)CCCN2C(=O)c3ccccc3C2=O)oc(-c2ccccc2)c1-c1ccccc1` it was -0.449 (inactive); in that of `CC(C)n1c(SCC(=O)Nc2ccccc2N2CCCCC2)nc2c1c(=O)n(C)c(=O)n2C`, 0.367 (inactive); in that of `N#Cc1nc(-c2ccc(OCc3ccccc3)cc2)oc1NCCCN1CCOCC1`, 1.06 (inactive).

As to `COc1ccccc1N1CCN(C(=O)c2cn(-c3ccccc3)nc2-c2cccnc2)CC1`, the B-score is 5.33 (active). The value for `O=S(=O)(CCc1nc2ccccc2o1)c1ccc(Cl)cc1` was 0.134 (inactive); that for `COc1ccccc1NC(=O)CSc1nnc(Cc2cccn2C)n1-c1ccc(F)cc1` was -0.202 (inactive). The value for `CCOC(=O)Nc1ccccc1N1C(=O)c2ccccc2C1=O` was -0.565 (inactive); that for `CCC(C(=O)NC1CCCC1)N(C(=O)c1snc(C(N)=O)c1N)c1ccc2c(c1)OCCO2` (stereo not drawn) was -0.647 (inactive); that for `O=C(Nc1cccc(-c2nnc(-c3ccccc3)o2)c1)C1CCCO1` (stereo not drawn) was 8.44 (active). Take `Cn1c(C(=O)NCCc2ccsc2)cc2c(=O)n(C)c3ccccc3c21`: the B-score was 3.97 (active).

Consider `O=C(NC1CC2CCCC(C1)N2C(=O)N1CCCCC1)C1CCCCC1` (stereo not drawn), for which the B-score was 0.398 (inactive). In the case of `CCC1(C)Cc2c(sc3nc4n(c(=O)c23)CCCS4)CO1` (stereo not drawn) it was -0.146 (inactive); in that of `Cc1ccc(NC2=NC(c3ccccc3)n3c(nc(C)cc3=O)N2)cc1` (stereo not drawn), -0.0683 (inactive); in that of `CC(C)C[C@H](NC(=O)Nc1cccc(C(F)(F)F)c1)C(=O)O`, 0.0481 (inactive). Consider `CC(C)(C)Nc1c(N)c(=O)oc2ccccc12`, for which the B-score is 0.371 (inactive). For the compound `O=C1c2ccccc2C(=O)N1CCc1nn[nH]n1`, the B-score was 0.641 (inactive). Take `Cc1cc2cc(CN(Cc3cccs3)Cc3nnnn3CC3CCCO3)c(=O)[nH]c2cc1C` (stereo not drawn): the B-score is 6.85 (active). For `COc1ccc(NC(=O)C2CCCN(S(=O)(=O)c3cccc4cccnc34)C2)cc1OC` (stereo not drawn), the B-score is 4.34 (active). Take `Cn1c(SCC(=O)c2cccs2)nnc1-c1ccco1`: the B-score is -0.304 (inactive). The value for `NS(=O)(=O)c1ccc(NS(=O)(=O)/C=C/c2ccccc2)cc1` was -0.0855 (inactive); that for `Cc1cccn2c(=O)c3cc(C#N)c(=O)n(CCCN4CCOCC4)c3nc12` was -0.675 (inactive); that for `Cc1ccc(F)cc1NC(=O)c1ccc2c(c1)OCO2` was 0.368 (inactive).
